# Data taken from ChEMBL document CHEMBL1961873, “Compounds: GSK PKIS; Assays: Nanosyn kinase panel” (2012).
# Columns and labels:
# [1] = target: T1, Inhibitor of nuclear factor kappa-B kinase subunit epsilon (Homo sapiens) (UniProt Q14164); conditions: at 1 µM;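 also: reported values are averaged percent inhibition figures against human IKKε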
# T1 sequence (whole entry): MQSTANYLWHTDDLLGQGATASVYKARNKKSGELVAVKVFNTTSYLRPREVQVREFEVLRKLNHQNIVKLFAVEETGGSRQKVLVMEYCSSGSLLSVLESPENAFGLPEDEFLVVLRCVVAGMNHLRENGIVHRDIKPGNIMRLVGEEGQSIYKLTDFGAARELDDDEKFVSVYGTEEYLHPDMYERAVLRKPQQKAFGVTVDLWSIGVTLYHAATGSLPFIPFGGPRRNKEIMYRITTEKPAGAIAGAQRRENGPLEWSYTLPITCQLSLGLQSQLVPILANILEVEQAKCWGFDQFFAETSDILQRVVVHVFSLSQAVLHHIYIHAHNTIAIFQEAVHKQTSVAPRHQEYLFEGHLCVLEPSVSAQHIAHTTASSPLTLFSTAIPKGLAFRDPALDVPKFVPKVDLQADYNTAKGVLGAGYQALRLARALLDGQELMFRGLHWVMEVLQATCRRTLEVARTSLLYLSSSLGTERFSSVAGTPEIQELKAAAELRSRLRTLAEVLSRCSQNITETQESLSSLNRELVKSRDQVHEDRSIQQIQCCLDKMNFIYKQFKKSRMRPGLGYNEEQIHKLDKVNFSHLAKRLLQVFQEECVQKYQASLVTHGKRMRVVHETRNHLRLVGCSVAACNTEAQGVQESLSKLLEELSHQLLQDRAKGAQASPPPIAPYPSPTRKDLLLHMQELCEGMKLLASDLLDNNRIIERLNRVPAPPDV
# [2] = target: T2, Serine/threonine-protein kinase Nek1 (Homo sapiens) (UniProt Q96PY6); conditions: at 0.1 µM
# T2 sequence (whole entry): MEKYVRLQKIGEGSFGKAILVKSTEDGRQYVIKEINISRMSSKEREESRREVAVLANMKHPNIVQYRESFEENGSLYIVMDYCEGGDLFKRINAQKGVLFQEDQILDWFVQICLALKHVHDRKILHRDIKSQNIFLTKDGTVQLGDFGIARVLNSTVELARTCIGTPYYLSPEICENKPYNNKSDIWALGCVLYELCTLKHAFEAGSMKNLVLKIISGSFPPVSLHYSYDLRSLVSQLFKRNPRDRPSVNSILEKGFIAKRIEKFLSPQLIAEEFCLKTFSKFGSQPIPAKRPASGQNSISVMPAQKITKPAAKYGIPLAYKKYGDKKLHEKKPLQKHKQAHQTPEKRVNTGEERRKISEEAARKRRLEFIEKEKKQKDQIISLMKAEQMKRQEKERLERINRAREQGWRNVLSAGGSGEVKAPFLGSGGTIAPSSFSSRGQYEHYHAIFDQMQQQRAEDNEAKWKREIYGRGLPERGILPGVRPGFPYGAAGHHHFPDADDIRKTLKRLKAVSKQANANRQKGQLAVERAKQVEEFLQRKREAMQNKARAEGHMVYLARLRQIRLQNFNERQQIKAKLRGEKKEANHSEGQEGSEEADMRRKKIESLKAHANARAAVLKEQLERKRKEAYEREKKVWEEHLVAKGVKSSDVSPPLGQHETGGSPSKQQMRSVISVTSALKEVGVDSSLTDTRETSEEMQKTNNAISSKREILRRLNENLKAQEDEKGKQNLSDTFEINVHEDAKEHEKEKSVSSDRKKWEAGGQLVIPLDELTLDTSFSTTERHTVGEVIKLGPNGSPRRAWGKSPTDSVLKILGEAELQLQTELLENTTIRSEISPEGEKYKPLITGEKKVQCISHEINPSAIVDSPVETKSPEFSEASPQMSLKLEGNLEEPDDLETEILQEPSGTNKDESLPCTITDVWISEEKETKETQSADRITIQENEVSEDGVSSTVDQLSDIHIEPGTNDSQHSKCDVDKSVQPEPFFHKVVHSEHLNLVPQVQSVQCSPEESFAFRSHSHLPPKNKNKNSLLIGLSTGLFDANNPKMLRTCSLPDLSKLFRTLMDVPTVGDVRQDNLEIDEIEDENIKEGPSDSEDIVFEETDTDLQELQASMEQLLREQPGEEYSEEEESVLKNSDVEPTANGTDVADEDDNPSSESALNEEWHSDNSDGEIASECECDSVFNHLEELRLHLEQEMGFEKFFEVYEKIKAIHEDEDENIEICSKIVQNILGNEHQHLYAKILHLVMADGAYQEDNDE
# [3] = target: T2, Serine/threonine-protein kinase Nek1 (Homo sapiens); conditions: at 1 µM
# [4] = target: T3, Serine/threonine-protein kinase Nek2 (Homo sapiens) (UniProt P51955); conditions: at 0.1 µM
# T3 sequence (whole entry): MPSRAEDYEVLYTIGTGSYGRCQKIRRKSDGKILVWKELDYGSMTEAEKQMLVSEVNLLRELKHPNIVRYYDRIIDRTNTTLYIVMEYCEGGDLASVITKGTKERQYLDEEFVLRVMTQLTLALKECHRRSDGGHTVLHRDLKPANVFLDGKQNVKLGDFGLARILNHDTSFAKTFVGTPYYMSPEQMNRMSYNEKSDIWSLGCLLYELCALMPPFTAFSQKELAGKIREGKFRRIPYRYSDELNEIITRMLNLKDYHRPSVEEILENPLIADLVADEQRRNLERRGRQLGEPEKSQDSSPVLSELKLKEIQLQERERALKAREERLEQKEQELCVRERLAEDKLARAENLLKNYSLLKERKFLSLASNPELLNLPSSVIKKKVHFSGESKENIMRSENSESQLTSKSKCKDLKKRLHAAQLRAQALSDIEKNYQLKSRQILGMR
# [5] = target: T3, Serine/threonine-protein kinase Nek2 (Homo sapiens); conditions: at 1 µM
# [6] = target: Serine/threonine-protein kinase Nek6 (Homo sapiens) (UniProt Q9HC98); conditions: at 0.1 µM
# Sequence of Serine/threonine-protein kinase Nek6 (Homo sapiens) (Q9HC98 whole entry): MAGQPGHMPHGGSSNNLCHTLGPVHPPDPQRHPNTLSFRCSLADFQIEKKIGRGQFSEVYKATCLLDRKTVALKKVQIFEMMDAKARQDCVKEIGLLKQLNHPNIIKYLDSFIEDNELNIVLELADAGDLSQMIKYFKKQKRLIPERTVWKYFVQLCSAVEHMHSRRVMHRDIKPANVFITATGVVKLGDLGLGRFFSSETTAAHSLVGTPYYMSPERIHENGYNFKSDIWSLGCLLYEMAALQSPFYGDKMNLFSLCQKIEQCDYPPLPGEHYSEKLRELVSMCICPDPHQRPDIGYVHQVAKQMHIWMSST
# [7] = target: Serine/threonine-protein kinase Nek6 (Homo sapiens) (UniProt Q9HC98); conditions: at 1 µM
# [8] = target: Serine/threonine-protein kinase Nek7 (Homo sapiens) (UniProt Q8TDX7); conditions: at 0.1 µM
# Sequence of Serine/threonine-protein kinase Nek7 (Homo sapiens) (Q8TDX7 whole entry, looked up): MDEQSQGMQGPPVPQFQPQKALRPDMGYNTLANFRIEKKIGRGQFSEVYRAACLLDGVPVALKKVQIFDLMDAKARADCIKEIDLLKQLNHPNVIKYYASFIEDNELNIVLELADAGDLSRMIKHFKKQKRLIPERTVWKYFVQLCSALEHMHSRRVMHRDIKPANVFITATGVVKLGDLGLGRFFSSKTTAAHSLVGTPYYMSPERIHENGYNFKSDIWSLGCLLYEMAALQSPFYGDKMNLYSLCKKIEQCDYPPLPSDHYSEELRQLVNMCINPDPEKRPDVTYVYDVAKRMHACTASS
# [9] = target: Serine/threonine-protein kinase Nek7 (Homo sapiens) (UniProt Q8TDX7); conditions: at 1 µM
# [10] = target: T4, Serine/threonine-protein kinase Nek9 (Homo sapiens) (UniProt Q8TD19); conditions: at 0.1 µM
# T4 sequence (whole entry): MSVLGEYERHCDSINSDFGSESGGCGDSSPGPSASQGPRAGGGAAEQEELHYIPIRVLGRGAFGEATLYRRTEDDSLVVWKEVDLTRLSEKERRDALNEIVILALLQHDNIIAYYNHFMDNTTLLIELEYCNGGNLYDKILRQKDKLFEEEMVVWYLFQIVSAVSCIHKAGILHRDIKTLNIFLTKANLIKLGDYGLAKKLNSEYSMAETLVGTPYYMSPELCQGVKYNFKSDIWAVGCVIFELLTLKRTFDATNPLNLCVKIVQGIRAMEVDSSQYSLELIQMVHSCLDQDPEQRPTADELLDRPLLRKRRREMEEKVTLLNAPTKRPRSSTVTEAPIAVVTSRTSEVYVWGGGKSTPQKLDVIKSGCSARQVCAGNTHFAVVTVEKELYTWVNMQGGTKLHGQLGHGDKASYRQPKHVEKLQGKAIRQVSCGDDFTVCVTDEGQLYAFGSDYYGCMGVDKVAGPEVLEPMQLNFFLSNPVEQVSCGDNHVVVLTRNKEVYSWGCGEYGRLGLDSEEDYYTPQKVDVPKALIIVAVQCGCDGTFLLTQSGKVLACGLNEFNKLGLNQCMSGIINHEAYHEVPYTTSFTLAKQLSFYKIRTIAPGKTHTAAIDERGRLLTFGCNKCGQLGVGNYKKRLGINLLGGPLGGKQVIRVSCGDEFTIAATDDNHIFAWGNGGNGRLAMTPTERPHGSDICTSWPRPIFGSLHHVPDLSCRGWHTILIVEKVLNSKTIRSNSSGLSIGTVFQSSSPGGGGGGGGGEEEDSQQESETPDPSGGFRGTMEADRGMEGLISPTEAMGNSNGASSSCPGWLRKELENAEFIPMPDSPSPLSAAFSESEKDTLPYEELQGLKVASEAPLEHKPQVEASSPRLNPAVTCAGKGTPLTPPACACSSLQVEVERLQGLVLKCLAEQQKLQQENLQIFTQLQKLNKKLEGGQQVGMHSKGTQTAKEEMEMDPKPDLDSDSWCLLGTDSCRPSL
# [11] = target: T4, Serine/threonine-protein kinase Nek9 (Homo sapiens); conditions: at 1 µM
# [12] = target: Serine/threonine-protein kinase PLK1 (Homo sapiens) (UniProt P53350); conditions: at 0.1 µM
# Sequence of Serine/threonine-protein kinase PLK1 (Homo sapiens) (P53350 whole entry): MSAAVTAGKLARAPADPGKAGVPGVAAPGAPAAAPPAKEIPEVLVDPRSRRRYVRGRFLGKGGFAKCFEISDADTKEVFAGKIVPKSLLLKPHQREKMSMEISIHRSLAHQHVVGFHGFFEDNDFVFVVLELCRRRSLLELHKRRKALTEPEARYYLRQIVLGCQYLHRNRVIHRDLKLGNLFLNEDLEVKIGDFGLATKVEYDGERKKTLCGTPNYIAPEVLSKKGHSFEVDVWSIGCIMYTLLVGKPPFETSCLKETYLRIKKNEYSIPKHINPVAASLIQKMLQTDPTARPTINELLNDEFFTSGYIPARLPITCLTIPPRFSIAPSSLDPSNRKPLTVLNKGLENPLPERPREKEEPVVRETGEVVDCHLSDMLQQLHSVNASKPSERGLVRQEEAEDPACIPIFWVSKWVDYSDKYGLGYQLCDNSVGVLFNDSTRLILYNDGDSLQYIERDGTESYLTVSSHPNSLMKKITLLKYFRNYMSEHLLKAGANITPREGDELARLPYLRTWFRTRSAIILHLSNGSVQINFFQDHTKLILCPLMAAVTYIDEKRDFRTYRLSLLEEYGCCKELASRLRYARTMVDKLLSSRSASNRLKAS
# [13] = target: Serine/threonine-protein kinase PLK1 (Homo sapiens) (UniProt P53350); conditions: at 1 µM
# [14] = target: T5, Dual specificity protein kinase TTK (Homo sapiens) (UniProt P33981); conditions: at 0.1 µM
# T5 sequence (whole entry): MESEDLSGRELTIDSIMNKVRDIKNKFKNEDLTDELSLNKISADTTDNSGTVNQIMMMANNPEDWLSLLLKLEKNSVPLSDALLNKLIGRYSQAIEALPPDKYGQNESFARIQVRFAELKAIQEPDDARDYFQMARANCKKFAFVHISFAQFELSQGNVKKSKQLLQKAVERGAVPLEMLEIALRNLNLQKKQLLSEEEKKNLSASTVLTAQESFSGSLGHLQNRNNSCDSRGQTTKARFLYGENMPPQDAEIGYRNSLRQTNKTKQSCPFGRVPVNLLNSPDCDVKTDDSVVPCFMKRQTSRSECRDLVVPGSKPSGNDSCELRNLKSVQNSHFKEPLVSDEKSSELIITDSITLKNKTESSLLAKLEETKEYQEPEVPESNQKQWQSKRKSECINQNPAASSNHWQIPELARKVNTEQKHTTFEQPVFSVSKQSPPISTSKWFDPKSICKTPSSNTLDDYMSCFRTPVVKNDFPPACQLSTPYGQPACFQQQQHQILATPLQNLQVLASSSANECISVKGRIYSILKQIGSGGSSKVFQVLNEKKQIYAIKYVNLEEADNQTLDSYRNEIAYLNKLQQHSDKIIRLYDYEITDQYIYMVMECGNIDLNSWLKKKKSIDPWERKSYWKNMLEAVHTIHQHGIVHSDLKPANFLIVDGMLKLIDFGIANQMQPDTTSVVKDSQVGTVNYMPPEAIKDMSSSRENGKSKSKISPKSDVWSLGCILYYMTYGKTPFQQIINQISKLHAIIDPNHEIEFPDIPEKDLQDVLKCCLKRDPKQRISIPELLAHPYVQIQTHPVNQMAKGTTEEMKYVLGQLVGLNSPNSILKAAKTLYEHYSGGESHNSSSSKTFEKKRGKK
# [15] = system: T6, Receptor-type tyrosine-protein kinase FLT3 (Homo sapiens), P36888 [D835Y]; conditions: at 1 µM
# T6 sequence (whole entry): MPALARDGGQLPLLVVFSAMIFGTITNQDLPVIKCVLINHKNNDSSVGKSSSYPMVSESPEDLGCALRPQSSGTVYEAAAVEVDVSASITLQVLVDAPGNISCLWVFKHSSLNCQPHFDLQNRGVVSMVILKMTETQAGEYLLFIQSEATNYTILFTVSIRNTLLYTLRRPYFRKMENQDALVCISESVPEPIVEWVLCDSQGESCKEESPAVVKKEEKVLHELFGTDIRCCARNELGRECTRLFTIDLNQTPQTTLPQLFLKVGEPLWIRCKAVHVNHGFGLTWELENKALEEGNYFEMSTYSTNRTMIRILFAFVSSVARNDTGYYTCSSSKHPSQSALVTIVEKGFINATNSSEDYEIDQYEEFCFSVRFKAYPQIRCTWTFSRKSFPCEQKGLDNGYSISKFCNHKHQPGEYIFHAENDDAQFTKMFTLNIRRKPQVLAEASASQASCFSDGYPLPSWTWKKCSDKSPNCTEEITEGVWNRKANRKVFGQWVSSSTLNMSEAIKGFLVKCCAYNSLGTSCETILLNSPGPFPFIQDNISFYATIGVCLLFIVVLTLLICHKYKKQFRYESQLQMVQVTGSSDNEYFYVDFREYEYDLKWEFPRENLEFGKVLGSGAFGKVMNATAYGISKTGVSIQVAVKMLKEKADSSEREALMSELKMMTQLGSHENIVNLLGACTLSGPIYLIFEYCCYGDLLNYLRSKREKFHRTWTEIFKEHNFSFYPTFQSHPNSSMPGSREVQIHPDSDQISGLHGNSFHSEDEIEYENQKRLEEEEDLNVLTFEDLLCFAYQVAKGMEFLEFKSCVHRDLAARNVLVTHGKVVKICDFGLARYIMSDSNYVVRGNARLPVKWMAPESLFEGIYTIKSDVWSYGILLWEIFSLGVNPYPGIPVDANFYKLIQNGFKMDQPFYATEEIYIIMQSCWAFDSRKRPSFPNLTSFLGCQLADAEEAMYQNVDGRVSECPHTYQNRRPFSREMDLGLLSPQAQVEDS
# [16] = target: Vascular endothelial growth factor receptor 3 (Homo sapiens) (UniProt P35916); conditions: at 0.1 µM
# Sequence of Vascular endothelial growth factor receptor 3 (Homo sapiens) (P35916 whole entry): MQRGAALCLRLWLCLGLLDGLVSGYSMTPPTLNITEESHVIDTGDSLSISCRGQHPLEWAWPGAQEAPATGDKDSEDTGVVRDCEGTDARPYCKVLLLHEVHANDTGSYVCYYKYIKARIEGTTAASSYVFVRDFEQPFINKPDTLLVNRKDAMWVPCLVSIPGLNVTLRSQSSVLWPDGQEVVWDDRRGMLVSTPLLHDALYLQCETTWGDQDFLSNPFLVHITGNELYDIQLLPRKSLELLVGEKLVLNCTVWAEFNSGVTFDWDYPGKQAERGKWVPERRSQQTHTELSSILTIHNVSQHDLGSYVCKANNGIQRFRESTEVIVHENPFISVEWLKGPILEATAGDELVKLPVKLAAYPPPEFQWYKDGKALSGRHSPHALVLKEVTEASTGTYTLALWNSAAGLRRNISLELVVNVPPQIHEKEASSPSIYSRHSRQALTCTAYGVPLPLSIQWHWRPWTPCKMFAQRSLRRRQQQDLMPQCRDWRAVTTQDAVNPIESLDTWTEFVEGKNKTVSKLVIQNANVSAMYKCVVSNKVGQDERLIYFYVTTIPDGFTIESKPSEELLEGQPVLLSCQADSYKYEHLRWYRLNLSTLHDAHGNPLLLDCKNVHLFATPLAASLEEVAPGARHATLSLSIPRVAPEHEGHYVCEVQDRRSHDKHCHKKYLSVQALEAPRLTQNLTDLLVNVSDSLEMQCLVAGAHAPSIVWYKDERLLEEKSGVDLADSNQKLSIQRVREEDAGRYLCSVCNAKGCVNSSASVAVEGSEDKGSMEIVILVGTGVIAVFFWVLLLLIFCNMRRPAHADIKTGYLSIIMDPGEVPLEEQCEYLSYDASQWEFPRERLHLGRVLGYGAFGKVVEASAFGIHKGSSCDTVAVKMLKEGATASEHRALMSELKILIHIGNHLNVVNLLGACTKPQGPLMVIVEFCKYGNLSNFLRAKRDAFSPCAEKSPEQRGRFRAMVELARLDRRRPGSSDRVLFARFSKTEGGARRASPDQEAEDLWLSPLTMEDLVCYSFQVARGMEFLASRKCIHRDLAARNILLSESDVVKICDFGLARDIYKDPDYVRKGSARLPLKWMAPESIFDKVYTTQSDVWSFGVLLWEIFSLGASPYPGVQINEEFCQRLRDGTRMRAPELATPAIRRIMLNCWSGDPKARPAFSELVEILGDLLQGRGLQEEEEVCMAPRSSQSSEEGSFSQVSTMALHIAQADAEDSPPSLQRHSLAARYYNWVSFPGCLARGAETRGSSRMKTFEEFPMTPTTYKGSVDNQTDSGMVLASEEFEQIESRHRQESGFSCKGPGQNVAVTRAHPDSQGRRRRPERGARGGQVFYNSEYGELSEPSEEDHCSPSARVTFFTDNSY
# [17] = target: Vascular endothelial growth factor receptor 3 (Homo sapiens) (UniProt P35916); conditions: at 1 µM
# [18] = target: Macrophage colony-stimulating factor 1 receptor (Homo sapiens) (UniProt P07333); conditions: at 0.1 µM
# Sequence of Macrophage colony-stimulating factor 1 receptor (Homo sapiens) (P07333 whole entry): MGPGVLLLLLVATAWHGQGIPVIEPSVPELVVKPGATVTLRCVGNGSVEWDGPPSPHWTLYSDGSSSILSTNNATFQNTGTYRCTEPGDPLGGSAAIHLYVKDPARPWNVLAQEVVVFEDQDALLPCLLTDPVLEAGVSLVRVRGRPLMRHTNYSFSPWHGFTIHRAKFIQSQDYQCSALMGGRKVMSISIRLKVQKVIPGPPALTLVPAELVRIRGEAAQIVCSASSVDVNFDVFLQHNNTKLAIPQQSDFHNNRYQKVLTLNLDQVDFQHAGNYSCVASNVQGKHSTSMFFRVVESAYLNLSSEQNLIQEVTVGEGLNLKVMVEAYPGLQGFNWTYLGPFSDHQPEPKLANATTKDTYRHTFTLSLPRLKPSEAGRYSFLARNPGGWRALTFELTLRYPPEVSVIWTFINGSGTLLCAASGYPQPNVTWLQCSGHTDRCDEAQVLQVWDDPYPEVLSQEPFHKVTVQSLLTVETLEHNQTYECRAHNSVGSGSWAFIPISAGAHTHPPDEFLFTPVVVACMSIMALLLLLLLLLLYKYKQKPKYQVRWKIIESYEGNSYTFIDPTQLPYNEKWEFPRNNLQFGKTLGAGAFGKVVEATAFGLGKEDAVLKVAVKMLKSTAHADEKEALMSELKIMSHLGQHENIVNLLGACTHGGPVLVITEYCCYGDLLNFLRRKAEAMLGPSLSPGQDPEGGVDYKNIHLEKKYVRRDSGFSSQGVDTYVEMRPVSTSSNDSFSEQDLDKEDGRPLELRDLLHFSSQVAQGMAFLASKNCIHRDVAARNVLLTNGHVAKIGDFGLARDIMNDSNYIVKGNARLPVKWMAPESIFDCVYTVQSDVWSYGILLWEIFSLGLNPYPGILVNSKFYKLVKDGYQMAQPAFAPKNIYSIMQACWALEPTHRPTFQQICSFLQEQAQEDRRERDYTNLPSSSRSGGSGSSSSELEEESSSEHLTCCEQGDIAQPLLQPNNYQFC
# [19] = target: Macrophage colony-stimulating factor 1 receptor (Homo sapiens) (UniProt P07333); conditions: at 1 µM
# [20] = target: Tyrosine-protein kinase Fyn (Homo sapiens) (UniProt P06241); conditions: at 0.1 µM
# Sequence of Tyrosine-protein kinase Fyn (Homo sapiens) (P06241 2-537 limits assumed): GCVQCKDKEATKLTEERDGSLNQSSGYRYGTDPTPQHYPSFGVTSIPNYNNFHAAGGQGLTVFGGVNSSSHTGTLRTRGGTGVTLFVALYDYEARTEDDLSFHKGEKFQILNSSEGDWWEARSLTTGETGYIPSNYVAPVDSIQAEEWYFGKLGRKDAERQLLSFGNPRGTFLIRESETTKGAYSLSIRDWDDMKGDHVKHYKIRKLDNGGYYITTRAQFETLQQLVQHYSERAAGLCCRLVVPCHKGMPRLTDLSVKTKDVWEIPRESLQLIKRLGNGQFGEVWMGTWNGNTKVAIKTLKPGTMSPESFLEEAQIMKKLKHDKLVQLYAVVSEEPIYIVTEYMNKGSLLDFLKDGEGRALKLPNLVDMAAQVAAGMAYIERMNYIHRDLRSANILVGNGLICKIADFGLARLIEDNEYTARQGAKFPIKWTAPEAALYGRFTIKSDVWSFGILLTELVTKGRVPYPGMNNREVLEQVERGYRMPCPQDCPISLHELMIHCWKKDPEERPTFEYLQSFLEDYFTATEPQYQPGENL
smiles,measurement,setting,value
COc1ccc(-c2oc3ncnc(N)c3c2-c2ccc(NC(=O)Nc3cc(C(F)(F)F)ccc3F)cc2)cc1,inhibition,[1],9.69%
same,inhibition,[2],5.73%
same,inhibition,[3],16.9%
same,inhibition,[4],5.08%
same,inhibition,[5],7.47%
same,inhibition,[6],2.43%
same,inhibition,[7],3.73%
same,inhibition,[8],3.58%
same,inhibition,[9],-1.9%
same,inhibition,[10],6.04%
same,inhibition,[11],39.3%
same,inhibition,[12],5.59%
same,inhibition,[13],4.48%
same,inhibition,[14],8.85%
same,inhibition,[15],47.1%
same,inhibition,[16],47.4%
same,inhibition,[17],98.4%
same,inhibition,[18],21.9%
same,inhibition,[19],90.2%
same,inhibition,[20],8%
